Sampled rows, rich in hits. Any-hit rate of the full collection: about 17%.
DT40 TDP1 no CPT = qHTS for Inhibitors of human tyrosyl-DNA phosphodiesterase 1 (TDP1): qHTS in cells in absence of CPT; 420,000 tested, 15% active; Potency, µM (doses to about 46.2 µM), for inactives: at the top dose activity change, negative = growth inhibition, actives largely listed as inhibitors; AID 686978, 2013; DT40 Tdp1-/- hTDP1 cells, no CPT, ATP luminescence, 48 h; further: on the % scale 0 is the no-effect control and ±100 the full control effect; nearly all actives have a fitted effect of over 55% in size
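Readout: luminescence from CellTiter-Glo after 30 min in the dark at RT. Cells: DT40 Tdp1-/- with stable hTDP1, 400/well. Exposure: compounds alone, ≥48 hr, 37 °C.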
S2 tox = viability counter-screen for ATXN expression inhibitors | S2 cells (HEK-293 line with an ATXN2-luciferase reporter) viability, CellTiter-Fluor protease fluorescence, 24 h | Potency, µM (titrated, usually from 56.7 µM), hits mostly cytotoxic | 400,000 tested, 0.49% active; further: nearly all actives have a fitted effect of over 40% in size
HepG2 viability = kills HepG2 cells in TGF-b inhibitor counter-screen; HepG2 CAGA-GFP viability, ATP luminescence, 18 h; Potency, µM (titrated, usually from 46.1 µM), inactives show at the top dose activity change, negative = cytotoxicity, hits mostly cytotoxic; 410,000 tested, 0.76% active; AID 588856
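HepG2 CAGA-GFP cells (1000/well, DMEM with 1% FBS) received compound, then TGF-beta at 500 pg/mL final, and were incubated 18 hours at 37 degrees C. Viability was read by CellTiter-Glo luminescence. Media-only wells were set as complete cell-killing and DMSO as no toxicity.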
TGFb inhibitor = TGF-b pathway inhibition; HepG2 CAGA-GFP TGF-b/SMAD3 reporter, GFP fluorescence, 18 h; TGF-beta stimulated, 500 pg/mL final; 410,000 tested, 1.2% active; Potency, µM (series often up to 46.1 µM), for inactives: top-dose activity, negative = inhibition, hits mostly inhibitors; AID 588855; further: on the % scale 0 is the no-effect control and ±100 the full control effect; nearly all actives have a fitted effect of over 65% in size
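HEPG2 CAGA-GFP reporter cells (1000/well, DMEM with 1% FBS) received compounds, then recombinant TGF-beta at 500 pg/mL final for 18 hours at 37 degrees C. Per-cell GFP summed per well was normalised to unstimulated and stimulated DMSO controls before curve fitting.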
ATXN2 expr inh = reduces ATXN2 reporter expression in HEK-293 cells. HEK-293 ATXN2-luciferase reporter, luminescence, 24 h. Potency, µM (series often up to 57 µM), without a hit: at the highest dose activity change, negative = inhibition, usual class: inhibitors. 360,000 tested, 0.72% active. AID 1745845; further: on the % scale 0 is the no-effect control and ±100 the full control effect; nearly all actives have a fitted effect of over 55% in size
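qHTS (up to 57 uM final) was run with 24 h compound exposure of reporter cells at 37 °C. Each well was multiplexed: SteadyGlo luminescence measured ATXN2-luciferase expression after a fluorogenic Gly-Phe-AFC viability readout (25 uM final).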
DT40 TDP1 CPT = DT40-hTDP1 cell growth loss with CPT | chicken DT40 Tdp1-/-;hTDP1 cells + 20 nM CPT, ATP luminescence, 48 h | Potency, µM (top dose mostly 46.2 µM), for inactives: top-dose activity change, negative = growth inhibition, actives largely listed as inhibitors | 420,000 tested, 12% active; further: on the % scale 0 is the no-effect control and ±100 the full control effect; nearly all actives have a fitted effect of over 55% in size
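Chicken DT40 Tdp1-/- cells complemented with human TDP1, 400 cells/well, exposed to compounds plus 20 nM camptothecin for at least 48 h at 37 C; viability read as ATP content by CellTiter-Glo luminescence.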
* marks the source's active call; other numbers are inactive results; i = inactive; ? = inconclusive; . = not tested or not shown; ! = a repeat was not active; [ ] = another dose, or the depositor's remark. The call rests on the fitted dose curve; in most records, active means well fitted curve in the direction sought with a large enough effect; inconclusive means small, poorly fitted or top-dose-only effect, or another doubt; inactive means no such curve, though single readings can be large; an effect the other way counts as inactive or inconclusive. Potency means the concentration at half of the fitted maximal effect.

SMILES | DT40 TDP1 no CPT | S2 tox | HepG2 viability | TGFb inhibitor | ATXN2 expr inh | DT40 TDP1 CPT
COc1ccc(C(=O)NNC(=S)NC(=O)c2cc(-c3ccccc3)nc3ccccc23)cc1 | 16µM* | i | -59% | 4% | 6% | ?
CN(CC(=O)Nc1cccc(C(F)(F)F)c1)Cc1ccccc1 | 9.2µM* | i | -11% | 7% | -21% | ?
O=C(NCc1ccc(F)cc1)c1ccccc1OCc1ccccc1 | ? | i | 6% | -11% | 7% | -7%
COc1ccc(CCNC(=O)c2cc3c(=O)n4ccccc4nc3n(CCCN3CCOCC3)c2=N)cc1 | ? | i | -22% | 0% | -38% | ?
CC1(Cc2ccc(F)c(Cl)c2)C(=O)Nc2c(Cl)cccc21 (stereo unspecified) | 16µM* | i | -12% | -23% | -31% | ?
COc1ccc([C@@H]2CC(=O)c3c(O)cc(O)cc3O2)cc1O | ? | i | 18% | 1% | 61% | ?
O=C(NC(=S)N1CCN(Cc2ccccc2)CC1)c1cccnc1 | 21µM* | i | 5% | 8% | 1% | 16µM*
O=C(c1ccco1)N1CCN(c2nc3c(Cl)cccc3s2)CC1 | -29% | . | -14% | ? | . | -28%
O=C(CSc1nnnn1-c1ccc(Cl)cc1)NC(=O)Nc1ccc2c(c1)OCCO2 | 1% | i | -33% | -12% | 40% | -27%
CCOc1ccccc1NC(=O)Cn1nnc(C(=O)NCc2ccco2)c1N | 0.023µM* | i | -11% | ? | -21% | 0.0092µM*
COCC1CCCN(C(=O)c2cc(COc3ccc4ncccc4c3)on2)C1 (stereo unspecified) | 5.8µM* | i | -3% | ? | -15% | 7.3µM*
CCOc1ccc(NC(=O)CC2C(=O)N(c3ccc(C)cc3)C(=O)N2CCC2=CCCCC2)cc1 (stereo unspecified) | ? | i | -25% | -7% | 6% | ?
COc1ccccc1/C=N/NC(=O)COCC(=O)N/N=C/c1ccccc1OC | -10% | i | -4% | 21% | -12%[11.3 µM] | -2%
c1ccc(COc2cccc(-c3cc4nc(NCCc5ccncc5)ccn4n3)c2)cc1 | 13µM* | ? | -63% | ? | ? | 15µM*
C=C1C=C(C(F)F)n2ncc(C(=O)NCc3ccc(F)cc3)c2N1 | ? | . | 4% | 2% | . | ?
COc1ccc(/C(C)=N/NC(=O)CN(c2ccc(OC)cc2)S(=O)(=O)c2ccccc2)cc1 | -12% | i | -2% | -11% | . | -3%
Cc1ccc2ncnc(Oc3ncccc3[N+](=O)[O-])c2c1 | 6.5µM* | i | -72% | ? | -17% | 5.8µM*
CCOC(=O)c1c(NC(=O)CSc2nc3nc(C)cc(C)n3n2)sc(CC)c1C | ? | i | -5% | -15% | -21% | 12µM*
Cc1ccc(C)c(NC(=O)c2cc(S(=O)(=O)N3CCOCC3)cn2C)c1 | -24% | i | -5% | -5% | -3% | 15µM*
CCCCCn1c(CNC(=O)c2ccc(F)cc2)nc2ccccc21 | 21µM* | ? | -40% | ? | ? | 16µM*
O=C(NCC(c1ccco1)N1CCN(c2ccccc2F)CC1)c1ccc2c(c1)OCO2 (stereo unspecified) | 18µM* | i | -2% | -18% | -6% | ?
COc1cccc(OC)c1OCCNCC1COc2ccccc2O1 (stereo unspecified) | ? | i | -27% | -11% | 1% | 15µM*!
COc1ccc(NC(=O)CCc2nc(-c3ccc(C)cc3)no2)cc1Cl | 16µM* | i | -35% | -3% | 19% | 16µM*
CCc1cc(C(=O)N(C)CC(=O)Nc2c(Cl)cccc2Cl)sc1C | -18% | i | -8% | 1% | 2% | -14%
Cc1cc(Nc2cccc([N+](=O)[O-])c2)c2cccc(C)c2n1 | 21µM* | i | -31% | -15% | ? | ?
SMILES | DT40 TDP1 no CPT | S2 tox | HepG2 viability | TGFb inhibitor | ATXN2 expr inh | DT40 TDP1 CPT
Cn1c(=O)c2[nH]c(CCCCc3nc4ccccc4[nH]3)nc2n(C)c1=O | -11% | i | 3% | 13% | -8% | 4%
O=C(CN1C(=O)NC2(CCCCC2)C1=O)N1CCN(S(=O)(=O)/C=C/c2ccccc2)CC1 | -8% | i | 1% | 17% | 6% | -11%
O=C(CCN1C(=O)[C@@H]2Cc3ccccc3CN2C1=O)N[C@@H](C(=O)O)c1ccccc1 | -1% | i | -17% | 18% | 2% | -7%
S=C(Nc1ccc(Cl)cc1Cl)Nc1ccccc1Oc1ccccc1 | ? | ? | -7% | ? | -2% | -23%
CC(C)(C)OC(=O)[C@H](Cc1ccccc1)NC(=O)c1[nH]cnc1C(=O)Nc1ccc(Cl)cc1 | ? | . | 16µM* | ? | ? | ?
COc1cc(OC)c2c(c1)C(=O)OC2c1cc(OC)c(OC)cc1C (stereo unspecified) | 11µM* | . | -2% | -17% | . | ?
CCCCCCSc1nc2c(c(=O)[nH]c(=O)n2C)n1C | 21µM* | i | 1% | 5% | 6% | ?
COc1ccc(S(=O)(=O)N2CCN(CC(=O)Nc3sccc3C(N)=O)CC2)cc1OC | 23µM* | i | -10% | ? | . | ?
O=C(CCCCCNc1nc(=S)[nH]c2ccccc12)NCCc1c[nH]c2ccccc12 | 15µM* | ? | -2% | 1% | -10% | 18µM*
CN(CC(=O)NCc1cccs1)CC(=O)Nc1ccccc1Cl | -13% | i | 3% | 3% | . | 0%
CC(C)CN1C(=O)CSCC1(C)C(=O)Nc1ccc2c(c1)OCCO2 (stereo unspecified) | -19% | . | . | . | . | -24%
CC(C)(C)n1ncc2c(=O)n(Cc3ccccc3)cnc21 | . | . | -19% | -15% | . | .
N#CC1=C(N)Oc2cc(N)ccc2C1c1ccc(Cl)cc1 (stereo unspecified) | -1% | i | -14% | -20% | -24% | -7%

High-throughput results from PubChem.
